Screening results (PubChem BioAssay)
An excerpt weighted towards active compounds, which were near 9.4% of everything screened.
Rab9 promoter act = activators of Rab9 promoter; Huh7 Rab9 promoter-luciferase reporter, luminescence, 24 h; 2.8% of 320,000 active; Potency, µM (series often up to 9.22 µM), for the others: at the highest dose activation, negative = inhibition, usual class: activators; further: % of control where 0% means no effect; nearly all actives have a fitted effect of over 60% in size
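Luciferase signal after 10 min detection reagent at ambient indicates Rab9 promoter upregulation; stably transfected Huh7 cells were treated 24 h with compound in DMSO at 37 °C, 5% CO2.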
FLuc modulator = counter-screen for miR-21 project: firefly luciferase inhibitors or activators. P08659. purified FLuc, Km substrates, luminescence inhibition. 6.9% of 360,000 active. AID 588342. Potency, µM (highest dose often 57.5 µM), without a hit: top-dose activity change, negative = inhibition, usual class: inhibitors;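 further: plate controls were vehicle for no effect and reference inhibitor for full effect; nearly all actives have a fitted effect of over 55% in size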
Target sequence (P08659 whole entry, looked up): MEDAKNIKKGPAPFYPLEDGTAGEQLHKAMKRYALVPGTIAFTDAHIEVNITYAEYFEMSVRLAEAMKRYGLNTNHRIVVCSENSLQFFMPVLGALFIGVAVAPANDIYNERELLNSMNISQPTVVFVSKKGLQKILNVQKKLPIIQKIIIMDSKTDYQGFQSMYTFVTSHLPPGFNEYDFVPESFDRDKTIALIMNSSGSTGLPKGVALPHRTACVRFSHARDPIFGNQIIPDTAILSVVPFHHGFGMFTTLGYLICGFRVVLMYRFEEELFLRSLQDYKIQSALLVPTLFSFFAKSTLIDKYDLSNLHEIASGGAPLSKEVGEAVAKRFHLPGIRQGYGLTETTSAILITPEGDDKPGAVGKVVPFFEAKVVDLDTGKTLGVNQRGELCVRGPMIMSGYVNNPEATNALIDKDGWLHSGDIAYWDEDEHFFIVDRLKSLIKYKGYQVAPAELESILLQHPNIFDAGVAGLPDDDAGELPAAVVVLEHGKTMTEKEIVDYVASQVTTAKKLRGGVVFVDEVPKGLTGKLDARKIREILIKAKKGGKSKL
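Biochemical qHTS of compounds, final roughly 60 µM downward over six points, against 10 nM purified firefly luciferase using Km concentrations of substrates (10 uM D-luciferin, 10 uM ATP) in Tris acetate pH 7.5 buffer; luminescence output.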
NPC1 promoter act = NPC1 promoter activation | Huh7 NPC1 promoter luciferase reporter, 24 h | Potency, µM (top dose mostly 9.22 µM), for inactives: at the highest dose activation, usual class: activators | 2.4% of 320,000 active | AID 485313; further: % of control where 0% means no effect; nearly all actives have a fitted effect of over 60% in size
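Readout is luciferase luminescence, reflecting NPC1 promoter activation in stably transfected Huh7 cells after 24 h compound exposure at 37 °C in reduced-serum medium with 10% FBS.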
ELG1 DNA repair = ELG1-dependent DNA repair inhibition | HEK293T ELG1-luciferase reporter, luminescence, 16 h; DNA damage induced by 5-fluorouridine | Potency, µM (titrated, usually from 46.1 µM), inactives show top-dose activity change, negative = inhibition, usual class: inhibitors | 2.3% of 330,000 active; further: on the % scale 0 is the no-effect control and ±100 the full control effect; nearly all actives have a fitted effect of over 55% in size
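In this reporter screen, reduction of luminescence relative to DMSO vehicle indicated activity. Compounds and 5-fluorouridine were added together to 2,000 cells per well, incubated for 16 hr at 37 °C, then developed with ONE-Glo.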
ELG1 genotoxic = genotoxicity induction in ELG1-luciferase HEK293T cells; HEK293T ELG1-luciferase reporter, luminescence, 16 h; Potency, µM (doses to about 46 µM), for the others: top-dose activity change, positive = activation, hits mostly activators; 1.3% of 330,000 active; further: % of control where 0% means no effect; nearly all actives have a fitted effect of over 60% in size
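16 hr compound incubation (37 °C, 5% CO2) of HEK293T cells carrying luciferase-tagged ELG1; luciferase then measured by ONE-Glo luminescence after 30 min at RT.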
SMN2 splice enh = enhancers of SMN2 splice variant expression; HEK293 SMN2-luciferase splicing reporter, luminescence, 30-36 h; Potency, µM (series often up to 46.1 µM), for inactives: at the highest dose activity change, positive = activation, actives largely listed as activators; 2.8% of 210,000 active; further: % of control where 0% means no effect; nearly all actives have a fitted effect of over 55% in size
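HEK293 cells carry an SMN2 […]–luciferase reporter in which exon 7 inclusion puts luciferase in frame. Cells were plated 10-12 h before compound addition, then incubated 30-36 h at 37C. ONE-Glo luminescence was read; sodium butyrate at 4.5 mM final served as control.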
* marks the source's active call; other numbers are inactive results; [ ] = another dose, or the depositor's remark. The call rests on the fitted dose curve; in most records, active means well fitted curve in the direction sought with a large enough effect; inconclusive means small, poorly fitted or top-dose-only effect, or another doubt; inactive means no such curve, though single readings can be large; an effect the other way counts as inactive or inconclusive. Potency means the concentration at half of the fitted maximal effect.

`Cc1cc(NC(=O)CCSc2nc(-c3ccco3)cc(C(F)(F)F)n2)n(-c2ccccc2)n1` gave Rab9 promoter act 1.8%, FLuc modulator 1.6%, NPC1 promoter act -0.8%, ELG1 DNA repair 25.9µM*, ELG1 genotoxic -8.2% and SMN2 splice enh -23.5%.
O=C(CCS(=O)(=O)c1ccccc1)Nc1ccc2c(c1)OCO2 was read as Rab9 promoter act inconclusive, FLuc modulator 26.9µM*, NPC1 promoter act inconclusive, ELG1 DNA repair inconclusive and ELG1 genotoxic inconclusive.
Screening COc1cc(/C=N/NC(=O)c2cccc(NC(=O)c3ccccc3)c2)ccc1O returned Rab9 promoter act 19.9%, FLuc modulator 9.53µM*, NPC1 promoter act 16.0%, ELG1 DNA repair -20.8% and ELG1 genotoxic -7.5%.
COc1ccc(NC(=O)/C(=C/c2ccc3c(c2)OCO3)NC(C)=O)cc1 was read as Rab9 promoter act -0.2%, FLuc modulator -0.3%, NPC1 promoter act -1.2%, ELG1 DNA repair 22.9%, ELG1 genotoxic 1.1% and SMN2 splice enh 25.5%.
`CC1Cc2cc(S(=O)(=O)CCC(=O)Nc3ccc(F)cc3Cl)ccc2N1C(=O)C1CC1` (centres undefined) gave FLuc modulator 2.2%.
Screening O=C(/C=C/c1ccc([N+](=O)[O-])cc1)NC1CC2CCC1C2 (centres undefined) returned Rab9 promoter act 13.2%, FLuc modulator inconclusive, NPC1 promoter act -0.6%, ELG1 DNA repair 11.1%, ELG1 genotoxic 9.5% and SMN2 splice enh 15.1%.
`CCc1ccc2oc(-c3cccc(NC(=O)C(C)(C)Oc4ccc(Br)cc4)c3)nc2c1` gave FLuc modulator 2.13µM* and SMN2 splice enh 5.01µM*.
`O=S(=O)(Nc1ccccc1)c1ccc(-c2csnn2)cc1` gave Rab9 promoter act 1.1%, FLuc modulator -1.8%, NPC1 promoter act -4.3%, ELG1 DNA repair inconclusive and ELG1 genotoxic -4.9%.
Screening COc1ccc(CCNC(=O)Cn2nnc(-c3ccc(N4CCOCC4)cc3)n2)cc1OC returned Rab9 promoter act inconclusive, FLuc modulator 3.01µM*, NPC1 promoter act 3.4%, ELG1 DNA repair inconclusive, ELG1 genotoxic 8.2% and SMN2 splice enh inconclusive.
For COc1ccccc1C(=O)Nc1ccc(S(=O)(=O)N2CCCCC2c2cccnc2)cc1 (centres undefined) the results were Rab9 promoter act -4.7%, FLuc modulator -1.6%, NPC1 promoter act -9.6%, ELG1 DNA repair 23.1µM* and ELG1 genotoxic -9.6%.
`Cc1ccc(N2C(=O)c3ccccc3C2Nc2ccccc2F)nc1` (centres undefined) gave Rab9 promoter act 20.0%, FLuc modulator -0.5%, NPC1 promoter act -5.1%, ELG1 DNA repair -27.6%, ELG1 genotoxic 2.5% and SMN2 splice enh -4.7%.
Screening CCc1c(C(=O)N/N=C/c2cccs2)nnn1-c1nonc1N returned Rab9 promoter act 14.9%, FLuc modulator 12µM*, NPC1 promoter act 17.1%, ELG1 DNA repair 18.1% and ELG1 genotoxic 4.3%.
For Cc1ccc(NC(=O)CN(C)C(=O)c2nn(C)c(=O)c3ccccc23)cc1 the results were Rab9 promoter act -3.6%, FLuc modulator -10.7%, NPC1 promoter act 1.2%, ELG1 DNA repair -23.4% and ELG1 genotoxic -8.4%.
`COCC(C)NC(=O)c1cc2cccc([N+](=O)[O-])c2[nH]1` (centres undefined) gave Rab9 promoter act 17.5%, FLuc modulator -18.6%, NPC1 promoter act 14.8%, ELG1 DNA repair -15.8% and ELG1 genotoxic -5.4%.
`O=C(/C=C/c1ccc2c(c1)OCO2)Nc1nc(-c2ccc(F)cc2F)cs1` gave Rab9 promoter act -12.3%, FLuc modulator 1.1%, NPC1 promoter act -7.0%, ELG1 DNA repair -16.5%, ELG1 genotoxic 7.9% and SMN2 splice enh -82.4%.
Screening Cc1ccc(C(=O)c2cn(CC(=O)Nc3ccc4c(c3)OCCO4)c3nc(C)ccc3c2=O)cc1 returned FLuc modulator 3.9%.
For O=C(O)CSc1ncnc2nc[nH]c12 the results were Rab9 promoter act -2.9%, FLuc modulator 2.2%, NPC1 promoter act -0.5%, ELG1 DNA repair -2.6%, ELG1 genotoxic -1.2% and SMN2 splice enh -0.1%.
Screening CCOCCCn1c(SCC(=O)Nc2ccccc2CC)nc2ccccc2c1=O returned FLuc modulator -7.3%.
Screening Cn1c(COc2ccccc2O)[n+](C)c2ccccc21 returned Rab9 promoter act -2.1%, FLuc modulator -1.8%, NPC1 promoter act -3.5%, ELG1 DNA repair 2.4% and ELG1 genotoxic -3.5%.
For COc1ccc(CNC(=O)c2ccc3c(c2)N(Cc2cccc(Cl)c2)C(=O)c2ccccc2S3)c(OC)c1 the results were FLuc modulator -2.5%.
`CC(=O)Nc1ccc(S(=O)(=O)Nc2nc3ccccc3nc2Nc2ccc(S(N)(=O)=O)cc2)cc1` gave Rab9 promoter act -1.2%, FLuc modulator inconclusive, NPC1 promoter act 0.1%, ELG1 DNA repair inconclusive, ELG1 genotoxic 1.2% and SMN2 splice enh 4.6%.
Screening Cn1c(=O)n(C)c2cc(N3CCCCC3)c(NC(=O)c3c(F)cccc3F)cc21 returned FLuc modulator -0.8% and SMN2 splice enh -7.9%.
For CCn1cc(C(=O)Nc2cccc(C(=O)OC)c2)c(=O)c2ccc(C)nc21 the results were Rab9 promoter act 19.7%, FLuc modulator -4.2%, NPC1 promoter act 14.2%, ELG1 DNA repair 16.5%, ELG1 genotoxic -6.8% and SMN2 splice enh 7.0%.
For Cc1cc(C)n(-c2ccc(Cl)c(C(=O)O)c2)n1 the results were Rab9 promoter act -6.9%, FLuc modulator 19µM*, NPC1 promoter act -2.1%, ELG1 DNA repair 12.6% and ELG1 genotoxic 9.6%.
Screening COc1ccc(Br)cc1CNC(=O)c1cc2n(n1)CCCN(Cc1ccc(C)cc1)C2=O returned FLuc modulator -10.9%.
Nc1ccc2nc(-c3cccc(-c4nc5ccc(N)cc5[nH]4)c3)[nH]c2c1 was read as Rab9 promoter act -11.2%[1.84 µM], FLuc modulator 7.57µM*, NPC1 promoter act -3.1%, ELG1 DNA repair 5.8% and ELG1 genotoxic -4.5%.
For CCN(CC)CCSc1nnc2c3cc(F)ccc3n(CC)c2n1 the results were FLuc modulator -5.6% and SMN2 splice enh -1.9%.
COc1ccc(C(=O)Nc2ccc([N+](=O)[O-])cn2)c(OC)c1 was read as Rab9 promoter act 0.447µM*, FLuc modulator 0.301µM*, NPC1 promoter act 1.12µM*, ELG1 DNA repair inconclusive and ELG1 genotoxic 1.16µM*.
`Cc1ccccc1NC(=O)CSc1nnc(NC(=O)c2ccco2)s1` gave Rab9 promoter act 9.7%, FLuc modulator 26.9µM*, NPC1 promoter act 0.5%, ELG1 DNA repair 28.5% and ELG1 genotoxic 8.5%.
For O=C(NCCc1c[nH]c2ccccc12)c1ccc2c(c1)OCO2 the results were Rab9 promoter act 1.26µM*, FLuc modulator 6.75µM*, NPC1 promoter act 1.12µM*, ELG1 DNA repair inconclusive and ELG1 genotoxic inconclusive.
